In PubChem BioAssay (Tox21):
Inconclusive results are not listed. Calls of active or inactive are those of the source. Unless noted, calls follow the shape of the dose curve; as a rule, active = well fitted curve in the direction sought with a large enough effect in the repeat runs; inconclusive = weak or mixed curves; inactive = no such curve, though single readings can be large; an effect the other way counts as inactive or inconclusive.

Columns and labels:
[1] = qHTS assay to identify small molecule antagonists of the TGF-beta/Smad signaling pathway - cell viability counter screen (AID 1346824); also: nearly all actives have a fitted effect of over 50% in size
Outline: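 SBE-bla HEK 293T cells were plated overnight at 37 C, then given compounds in DMSO plus TGF-beta1 (added as 0.25 ng/mL solution) for 5 hr. After the bla read, CellTiter-Glo was added to the same wells and luminescence read after 30 min at room temperature.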

[2] = qHTS assay to identify small molecule agonists of the TGF-beta/Smad signaling pathway - cell viability counter screen (AID 1346829); also: top concentration of the series differs between compounds; nearly all actives have a fitted effect of over 45% in size
Outline: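 After overnight seating at 37 C and 5% CO2, reporter cells got compounds for 5 hr and FRET substrate for 2 hr; cell viability then came from CellTiter-Glo luminescence.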

[3] = qHTS assay to identify small molecule agonists of the TGF-beta/Smad signaling pathway (AID 1346859; active = well fitted activation curve with a large enough effect in the signal ratio in the repeat runs, not every such curve was filed as active; the % refers to the signal ratio; also: series mostly up to about 77 µM)
Outline: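 SBE-bla HEK293T cells plated overnight, then compound exposure for 5 h at 37 C. Beta-lactamase reporter read with LiveBLAzer B/G FRET substrate after 2 h at room temperature, fluorescence at 405 nm excitation, 460/530 nm emission.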

[4] = molecular target: Thyrotropin-releasing hormone receptor (Homo sapiens) (UniProt P34981); assay: qHTS assay to identify small molecule antagonists of the thyrotropin-releasing hormone receptor (TRHR) signaling pathway (AID 1346877; active = well fitted inhibition curve with a large enough effect in the repeat runs, not every such curve was filed as active; also: series mostly up to about 51 µM)
Chain of Thyrotropin-releasing hormone receptor (Homo sapiens) (P34981 whole entry, looked up): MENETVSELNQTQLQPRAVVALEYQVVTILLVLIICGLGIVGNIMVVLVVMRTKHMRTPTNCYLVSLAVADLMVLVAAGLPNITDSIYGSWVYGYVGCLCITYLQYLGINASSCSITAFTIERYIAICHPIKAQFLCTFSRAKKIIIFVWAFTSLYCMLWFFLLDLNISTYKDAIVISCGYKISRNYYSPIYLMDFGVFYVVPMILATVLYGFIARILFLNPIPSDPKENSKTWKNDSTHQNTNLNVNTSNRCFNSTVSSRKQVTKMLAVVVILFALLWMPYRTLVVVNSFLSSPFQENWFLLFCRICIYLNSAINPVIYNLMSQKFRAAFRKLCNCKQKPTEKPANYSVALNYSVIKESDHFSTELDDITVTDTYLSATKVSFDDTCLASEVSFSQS
Outline: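 Intracellular calcium fluorescence, read kinetically every second over 3 min, reports TRH-evoked signalling in HEK293 cells carrying TRHR. Test compounds were added 5 min ahead of a 1 nM TRH challenge.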

[5] = molecular target: Thyrotropin-releasing hormone receptor (Homo sapiens) (UniProt P34981); assay: qHTS assay to identify small molecule agonists of the thyrotropin-releasing hormone receptor (TRHR) signaling pathway (AID 1346891; calls by dose curve; also: series mostly up to about 58 µM)
Outline: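 HEK293 cells expressing TRHR plated 18 h at 37 C/5% CO2, calcium dye-loaded 2 h at 37 C, then compound added (agonist mode); kinetic calcium fluorescence read 3 min at 1 s intervals; 15 concentrations in triplicate.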

[6] = Human pregnane X receptor (PXR) small molecule agonists, qHTS cell viability counter screen (AID 1346977); also: nearly all actives have a fitted effect of over 50% in size
Outline: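 PXR-Luc HepG2 cells (2,000/well, 5% charcoal-stripped FBS) preincubated 5 hr, then exposed to compounds 24 hr at 37 C. Viability read in the same wells by CellTiter-Fluor fluorescence, reagent added at 23 hr, 1 hr incubation.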

[7] = Caspase-3/7 induction in HepG2 cells by small molecules, qHTS assay (AID 1346978); also: nearly all actives have a fitted effect of over 15% in size
Outline: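 Wild-type HepG2 cells (2,000/well) were settled 5 h at 37 C, 5% CO2, then exposed to compounds in DMSO for 17 h. Caspase-3/7 activity was read by luminescence 30 min after adding Caspase-Glo 3/7 reagent at room temperature.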

[8] = Caspase-3/7 induction in CHO-K1 cells by small molecules, qHTS cell viability counter screen (AID 1346979); also: nearly all actives have a fitted effect of over 35% in size
Outline: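 Wild-type CHO-K1 cells (1,500/well) treated with compound after 5 h plating; after 16 h at 37C, viability read as CellTiter-Fluor fluorescence following 1 h reagent incubation, in the same wells as the caspase read.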

[9] = Caspase-3/7 induction in CHO-K1 cells by small molecules, qHTS assay (AID 1346980); also: nearly all actives have a fitted effect of over 15% in size
Outline: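 Wild-type cells were seeded at 1,500 per well and settled 5 hr at 37 C, 5% CO2, then exposed to DMSO-dissolved compounds for 17 hr. Caspase-Glo 3/7 reagent was added, and luminescence was read after 30min at room temperature.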

[10] = Caspase-3/7 induction in HepG2 cells by small molecules, qHTS cell viability counter screen (AID 1346981); also: series mostly up to about 92 µM; nearly all actives have a fitted effect of over 30% in size
Outline: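 HepG2, WT, 2,000 cells/well; 5 hr pre-incubation 37 C/5% CO2; compound pin-transferred from DMSO; 16 hr exposure; CellTiter-Fluor, 1 hr; fluorescence read.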

[11] = molecular target: Nuclear receptor subfamily 1 group I member 2 (Homo sapiens) (UniProt O75469); assay: Human pregnane X receptor (PXR) small molecule agonists, qHTS assay (AID 1346982); also: nearly all actives have a fitted effect of over 35% in size
Chain of Nuclear receptor subfamily 1 group I member 2 (Homo sapiens) (O75469 whole entry, looked up): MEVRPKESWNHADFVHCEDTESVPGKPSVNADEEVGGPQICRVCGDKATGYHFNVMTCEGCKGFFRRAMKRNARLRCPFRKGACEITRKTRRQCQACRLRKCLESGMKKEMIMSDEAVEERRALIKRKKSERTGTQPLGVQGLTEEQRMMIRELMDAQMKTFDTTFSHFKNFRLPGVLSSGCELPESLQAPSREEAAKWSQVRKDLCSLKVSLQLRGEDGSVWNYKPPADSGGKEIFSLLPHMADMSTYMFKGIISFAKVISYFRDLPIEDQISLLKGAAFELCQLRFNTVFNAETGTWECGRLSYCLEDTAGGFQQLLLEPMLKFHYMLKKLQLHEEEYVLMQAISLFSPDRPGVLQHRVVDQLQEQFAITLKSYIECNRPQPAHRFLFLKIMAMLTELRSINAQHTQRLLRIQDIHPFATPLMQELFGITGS
Outline: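 Luciferase signal from ONE-Glo (30 min, room temperature) measured activation of hPXR-driven CYP3A4 reporter expression in PXR-Luc HepG2 cells treated with compounds for 24 hr at 37 C.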

[12] = molecular target: Cytochrome P450 2D6 (Homo sapiens) (UniProt P10635); assay: Cytochrome P450 Family 2 Subfamily D Member 6 (CYP2D6) small molecule antagonists: luciferase reporter qHTS assay (AID 1671196); also: series mostly up to about 120 µM; nearly all actives have a fitted effect of over 50% in size
Chain of Cytochrome P450 2D6 (Homo sapiens) (P10635 whole entry, looked up): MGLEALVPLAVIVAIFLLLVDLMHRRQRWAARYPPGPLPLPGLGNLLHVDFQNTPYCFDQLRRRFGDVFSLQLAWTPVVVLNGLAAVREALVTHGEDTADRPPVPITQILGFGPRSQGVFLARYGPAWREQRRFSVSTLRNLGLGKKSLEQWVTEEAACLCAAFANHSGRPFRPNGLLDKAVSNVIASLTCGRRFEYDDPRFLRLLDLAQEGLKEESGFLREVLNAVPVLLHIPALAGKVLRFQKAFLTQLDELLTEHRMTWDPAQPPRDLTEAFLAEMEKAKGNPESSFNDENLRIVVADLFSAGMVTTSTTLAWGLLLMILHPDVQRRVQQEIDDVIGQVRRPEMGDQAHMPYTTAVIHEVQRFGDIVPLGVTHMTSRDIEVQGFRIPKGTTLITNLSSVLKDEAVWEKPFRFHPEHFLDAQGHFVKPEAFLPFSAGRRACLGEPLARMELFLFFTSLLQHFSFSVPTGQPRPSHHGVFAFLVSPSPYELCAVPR
Outline: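 Read-out is luminescence from luciferin formed by CYP2D6 turnover of a proluciferin substrate, recorded as relative luminescence units. Reactions ran 1 h at room temperature after NADPH regeneration solution was added.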

[13] = molecular target: Cytochrome P450 2C9 (Homo sapiens) (UniProt P11712); assay: Cytochrome P450 Family 2 Subfamily C Member 9 (CYP2C9) small molecule antagonists: luciferase reporter qHTS assay (AID 1671198); also: series mostly up to about 120 µM; nearly all actives have a fitted effect of over 50% in size
Chain of Cytochrome P450 2C9 (Homo sapiens) (P11712 whole entry, looked up): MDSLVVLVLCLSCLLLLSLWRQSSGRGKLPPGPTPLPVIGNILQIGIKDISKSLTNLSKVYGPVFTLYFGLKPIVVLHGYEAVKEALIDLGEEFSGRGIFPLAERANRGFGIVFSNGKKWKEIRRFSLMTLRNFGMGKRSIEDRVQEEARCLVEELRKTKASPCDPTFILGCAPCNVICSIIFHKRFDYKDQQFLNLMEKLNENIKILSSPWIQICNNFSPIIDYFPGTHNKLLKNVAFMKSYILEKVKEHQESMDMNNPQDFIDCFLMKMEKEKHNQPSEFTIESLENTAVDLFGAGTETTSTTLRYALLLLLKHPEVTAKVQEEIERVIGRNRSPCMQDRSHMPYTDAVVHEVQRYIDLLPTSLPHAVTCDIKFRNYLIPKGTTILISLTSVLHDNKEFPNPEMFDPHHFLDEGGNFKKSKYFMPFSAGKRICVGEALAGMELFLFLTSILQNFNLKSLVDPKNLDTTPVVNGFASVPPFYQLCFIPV
Outline: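 CYP2C9 activity was measured with a P450-Glo proluciferin substrate. Enzyme–substrate mix was held with compound for 10 min at room temperature, then NADPH regeneration solution was added for 1 h at 37C. Luciferin product was read as luminescence.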

[14] = molecular target: Voltage-gated inwardly rectifying potassium channel KCNH2 (Homo sapiens) (UniProt Q12809); assay: Human Ether-a-go-go-Related Gene (hERG) channel small molecule antagonists: fluorescence cell-based qHTS assay (AID 1671200)
Chain of Voltage-gated inwardly rectifying potassium channel KCNH2 (Homo sapiens) (Q12809 whole entry, looked up): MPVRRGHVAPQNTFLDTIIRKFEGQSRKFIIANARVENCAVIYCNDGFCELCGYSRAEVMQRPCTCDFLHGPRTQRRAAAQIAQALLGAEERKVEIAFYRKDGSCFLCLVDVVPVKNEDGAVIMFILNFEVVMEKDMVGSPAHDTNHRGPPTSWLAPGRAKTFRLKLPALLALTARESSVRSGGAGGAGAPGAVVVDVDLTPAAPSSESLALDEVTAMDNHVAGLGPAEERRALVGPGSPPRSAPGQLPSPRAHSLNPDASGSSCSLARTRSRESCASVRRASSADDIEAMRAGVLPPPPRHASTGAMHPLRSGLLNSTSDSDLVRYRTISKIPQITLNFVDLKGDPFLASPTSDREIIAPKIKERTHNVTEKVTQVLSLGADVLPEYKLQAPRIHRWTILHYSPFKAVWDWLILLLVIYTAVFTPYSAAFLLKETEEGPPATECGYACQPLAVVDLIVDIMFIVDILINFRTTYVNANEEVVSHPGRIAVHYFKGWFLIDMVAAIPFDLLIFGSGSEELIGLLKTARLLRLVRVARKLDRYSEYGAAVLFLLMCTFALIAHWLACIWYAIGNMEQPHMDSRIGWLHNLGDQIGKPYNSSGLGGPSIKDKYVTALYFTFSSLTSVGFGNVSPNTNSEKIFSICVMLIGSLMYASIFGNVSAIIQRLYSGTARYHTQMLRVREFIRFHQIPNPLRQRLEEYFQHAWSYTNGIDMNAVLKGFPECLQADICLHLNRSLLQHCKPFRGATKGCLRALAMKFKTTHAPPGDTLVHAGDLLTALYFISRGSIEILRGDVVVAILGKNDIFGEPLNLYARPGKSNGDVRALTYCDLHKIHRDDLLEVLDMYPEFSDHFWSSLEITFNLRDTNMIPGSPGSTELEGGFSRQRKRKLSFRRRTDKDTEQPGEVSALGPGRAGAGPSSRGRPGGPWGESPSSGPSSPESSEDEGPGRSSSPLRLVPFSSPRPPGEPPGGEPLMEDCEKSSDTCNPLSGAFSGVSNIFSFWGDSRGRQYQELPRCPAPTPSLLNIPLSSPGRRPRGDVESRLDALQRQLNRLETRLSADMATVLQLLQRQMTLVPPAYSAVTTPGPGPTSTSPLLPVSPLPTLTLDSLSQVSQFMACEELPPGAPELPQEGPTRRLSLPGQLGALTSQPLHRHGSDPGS
Outline: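 hERG-U2OS cells plated overnight at 37 C, loaded with FluxOR II dye 1 h at RT in dark; after 10 min, thallium stimulus added. Fluorescence (480/540 nm) read kinetically for 2 min at 1 s intervals.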

[15] = molecular target: Cytochrome P450 3A4 (Homo sapiens) (UniProt P08684); assay: Cytochrome P450 Family 3 Subfamily A Member 4 (CYP3A4) small molecule antagonists: luciferase reporter qHTS assay (AID 1671201)
Chain of Cytochrome P450 3A4 (Homo sapiens) (P08684 whole entry, looked up): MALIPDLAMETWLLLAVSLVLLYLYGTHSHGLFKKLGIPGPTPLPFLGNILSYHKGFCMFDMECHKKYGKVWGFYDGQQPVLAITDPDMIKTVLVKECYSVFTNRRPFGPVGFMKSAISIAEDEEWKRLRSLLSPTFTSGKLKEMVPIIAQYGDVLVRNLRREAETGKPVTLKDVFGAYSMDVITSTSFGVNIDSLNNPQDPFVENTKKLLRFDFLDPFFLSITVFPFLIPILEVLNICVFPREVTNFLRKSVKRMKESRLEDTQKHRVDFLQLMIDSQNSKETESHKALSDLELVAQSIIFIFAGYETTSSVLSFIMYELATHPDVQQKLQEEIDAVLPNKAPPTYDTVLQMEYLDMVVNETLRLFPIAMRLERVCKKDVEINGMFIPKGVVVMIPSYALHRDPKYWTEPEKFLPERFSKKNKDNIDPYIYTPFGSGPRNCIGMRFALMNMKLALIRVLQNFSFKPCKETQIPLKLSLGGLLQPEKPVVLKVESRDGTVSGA
Outline: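 P450-Glo CYP3A4 luminescent assay: compounds preincubated 10 min at room temperature with enzyme and proluciferin substrate, NADPH regeneration added, 1 h room-temperature reaction, stopped with luciferin detection reagent; luminescence read after 20 min. Ketoconazole positive control.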

[16] = molecular target: Cytochrome P450 2C19 (Homo sapiens) (UniProt P33261); assay: Cytochrome P450 Family 2 Subfamily C Member 19 (CYP2C19) small molecule antagonists: luciferase reporter qHTS assay (AID 1671197); also: series mostly up to about 120 µM; nearly all actives have a fitted effect of over 65% in size
Chain of Cytochrome P450 2C19 (Homo sapiens) (P33261 whole entry, looked up): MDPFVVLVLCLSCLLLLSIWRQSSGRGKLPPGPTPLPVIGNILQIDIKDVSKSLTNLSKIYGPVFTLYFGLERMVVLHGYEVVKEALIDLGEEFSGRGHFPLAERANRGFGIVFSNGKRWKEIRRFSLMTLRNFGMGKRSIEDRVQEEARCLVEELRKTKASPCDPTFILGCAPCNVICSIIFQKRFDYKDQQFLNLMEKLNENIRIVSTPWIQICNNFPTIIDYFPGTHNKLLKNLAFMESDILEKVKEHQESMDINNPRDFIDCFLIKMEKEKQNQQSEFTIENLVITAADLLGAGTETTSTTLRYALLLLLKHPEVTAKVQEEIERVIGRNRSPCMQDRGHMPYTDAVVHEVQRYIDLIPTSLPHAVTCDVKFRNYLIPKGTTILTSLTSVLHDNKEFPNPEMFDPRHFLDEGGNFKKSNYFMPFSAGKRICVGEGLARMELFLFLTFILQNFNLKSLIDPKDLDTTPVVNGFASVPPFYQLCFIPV
Outline: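 Inhibition of CYP2C19 was scored from loss of luminescence in a P450-Glo proluciferin substrate assay, NADPH-started and run 1 h at 37C, with ketoconazole as positive control.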

[17] = molecular target: Cytochrome P450 1A2 (Homo sapiens) (UniProt P05177); assay: Cytochrome P450 Family 1 Subfamily A Member 2 (CYP1A2) small molecule antagonists: luciferase reporter qHTS assay (AID 1671199)
Chain of Cytochrome P450 1A2 (Homo sapiens) (P05177 whole entry, looked up): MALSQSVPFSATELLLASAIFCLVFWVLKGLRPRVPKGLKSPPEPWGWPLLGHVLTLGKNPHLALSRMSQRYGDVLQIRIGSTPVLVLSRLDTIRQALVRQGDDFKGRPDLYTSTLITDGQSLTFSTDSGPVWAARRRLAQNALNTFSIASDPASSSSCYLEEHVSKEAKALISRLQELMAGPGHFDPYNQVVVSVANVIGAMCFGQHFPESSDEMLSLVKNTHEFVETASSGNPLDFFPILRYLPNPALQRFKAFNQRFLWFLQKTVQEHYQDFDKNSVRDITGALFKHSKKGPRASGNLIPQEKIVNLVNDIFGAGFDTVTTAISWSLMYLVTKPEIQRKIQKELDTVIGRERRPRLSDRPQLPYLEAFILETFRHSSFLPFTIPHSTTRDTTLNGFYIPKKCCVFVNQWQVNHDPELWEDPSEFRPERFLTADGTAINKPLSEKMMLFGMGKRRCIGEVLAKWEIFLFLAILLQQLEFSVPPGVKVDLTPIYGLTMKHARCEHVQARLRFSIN
Outline: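 P450-Glo CYP1A2, 1536-well qHTS: enzyme/proluciferin substrate + cpd (DMSO), 10 min RT; NADPH regen, 1 h RT; detection reagent, 20 min; luminescence, RLU.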

[18] = molecular target: Nuclear receptor subfamily 1 group I member 2 (Homo sapiens) (UniProt O75469); assay: CYP3A4 induction through human pregnane X receptor (PXR) by small molecules, qHTS assay (AID 1346984); also: nearly all actives have a fitted effect of over 40% in size
Outline: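 Luminescence readout: luciferase signal after One-Glo (30 min, room temperature), following 3 h at 37C with 3uM final Luciferin-IPA P450 substrate. Cells were DPX-2 (HepG2, PXR/CYP3A4-luc co-transfected) dosed for 24 h.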

[19] = molecular target: Nuclear receptor subfamily 1 group I member 2 (Homo sapiens) (UniProt O75469); assay: Human pregnane X receptor (PXR) activation by small molecules, qHTS assay (AID 1346985); also: nearly all actives have a fitted effect of over 40% in size
Outline: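 DPX-2 cells (HepG2 co-transfected with a PXR response element and a CYP3A4-promoter luciferase construct) were seeded at 2,000 per well, rested 5 hr at 37C, then exposed to DMSO-dissolved compounds for 24 hr. Activation was read as luciferase luminescence.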
% is scaled to controls: 0 for no effect and ±100 for the full control effect.

Cn1c(=O)c2c(ncn2CCO)n(C)c1=O
inactive: outcome [1] | outcome [2] | outcome [3] | outcome [4] | outcome [5] | outcome [6] | outcome [7] | Potency [8] | outcome [9] | outcome [10] | Potency [11] | Potency [12] | Potency [13] | Potency [14] | Potency [15]

N#Cc1ccccc1O
inactive: outcome [1] | outcome [2] | outcome [3] | outcome [4] | outcome [5] | outcome [6] | outcome [7] | Potency [8] | outcome [9] | outcome [10] | Potency [11] | Potency [12] | Potency [16] | Potency [13] | Potency [17] | Potency [14]

CCn1cc(C(=O)O)c(=O)c2cnc(N3CCCC3)nc21
inactive: viability change, negative = cytotoxic [1] 10.1% [at 6.97 µM] | activity change, negative = cytotoxicity [2] 3.95% [at 6.97 µM] | activation [3] -0.108% [at 6.97 µM] | activity, negative = inhibition [4] 1.25% [at 4.65 µM] | activation [5] -0.507% [at 5.23 µM] | activity change, negative = cytotoxicity [6] -1.63% [at 8.39 µM] | caspase activation [7] 1.75% [at 8.39 µM] | activity change, negative = cytotoxicity [8] 1.69% [at 8.39 µM] | caspase-3/7 activation [9] 1.6% [at 8.39 µM] | activity change, negative = cytotoxicity [10] -1.49% [at 8.39 µM] | activity change, negative = inhibition [12] -1.62% [at 10.5 µM] | activity change, negative = inhibition [16] -11.6% [at 10.5 µM] | activity change, negative = inhibition [14] -5.15% [at 6.97 µM]

N#CCC(=O)NN
inactive: outcome [1] | outcome [2] | outcome [3] | outcome [4] | outcome [5] | outcome [6] | Potency [8] | outcome [9] | outcome [10] | Potency [11] | Potency [18] | Potency [19] | Potency [12] | Potency [13] | Potency [14] | Potency [15]
